This is an account of results in PubChem BioAssay.

Assay [1] is described as follows: inhibition of Brca1/Bard1 split-luciferase complementation, confirmation, counter-screen for Mdm2/MdmX interaction inhibitor project, luminescence, single concentration (AID 504668). Conditions: Brca1/Bard1 bimolecular luciferase complementation counterscreen, at 8 µM, stronger effect = higher value. On the technique in general: A counterscreen serves to expose hits that act by an unwanted route or on another target.

Assay [2] addresses PEG-3 (UniProt Q6IN02). Nature of the assay: Peg3 promoter luciferase inhibitors, potency, dose response, cell-based, HeLa, CREF/GAPDH counter-screen panel (AID 624167). Conditions: CREF/GAPDH counter-screens; HeLa PEG-Prom luciferase reporter, overnight, run 1, dose range 1, at 100 µM (top of the series) unless noted.
The target in assay [3] is PEG-3 (UniProt Q6IN02). The assay is described as above. Conditions: CREF/GAPDH counter-screens; HeLa PEG-Prom luciferase reporter, overnight, run 2, dose range 1, at 100 µM (top of the series) unless noted.
Chain of PEG-3 (Q6IN02 whole entry, looked up): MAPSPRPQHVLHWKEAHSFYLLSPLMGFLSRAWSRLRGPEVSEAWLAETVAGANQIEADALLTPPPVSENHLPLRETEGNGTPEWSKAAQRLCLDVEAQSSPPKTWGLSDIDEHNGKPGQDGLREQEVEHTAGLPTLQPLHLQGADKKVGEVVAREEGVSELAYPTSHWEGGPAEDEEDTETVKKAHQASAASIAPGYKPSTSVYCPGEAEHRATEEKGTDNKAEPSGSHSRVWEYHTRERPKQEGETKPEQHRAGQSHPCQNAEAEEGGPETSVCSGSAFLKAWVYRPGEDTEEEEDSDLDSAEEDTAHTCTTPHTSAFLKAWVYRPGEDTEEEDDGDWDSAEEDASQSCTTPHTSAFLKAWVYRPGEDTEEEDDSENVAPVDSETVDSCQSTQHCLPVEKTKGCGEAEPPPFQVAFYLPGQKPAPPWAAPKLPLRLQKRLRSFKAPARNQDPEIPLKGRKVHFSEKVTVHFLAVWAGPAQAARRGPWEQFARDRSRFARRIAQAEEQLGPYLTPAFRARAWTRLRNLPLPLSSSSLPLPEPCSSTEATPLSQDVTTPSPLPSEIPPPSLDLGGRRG
The test system of assay [4] is Rat fibroblasts (CREF). The description is as above. To be noted: CREF/GAPDH counter-screens; run 1, dose range 1, at 100 µM (top of the series).
Assay [5] deals with Rat fibroblasts (CREF). The description is as above. To be noted: CREF/GAPDH counter-screens; run 2, dose range 1, at 100 µM (top of the series).
Assay [6] concerns the target Tumor necrosis factor receptor superfamily member 10B (Homo sapiens) (UniProt O14763). Nature of the assay: caspase-8 TRAIL sensitization, hit retest, confirmation, cell-based, NB7+caspase-8, with/without TRAIL, luminescence panel (AID 651596; in the data active = activity above about 50%). Conditions: NB7 neuroblastoma + caspase-8, TRAIL sensitization, luminescence viability, with TRAIL, mean of runs, at 10 µM, stronger effect = higher value.

Assay in assay [7]: as above
To be noted: NB7 neuroblastoma + caspase-8, without TRAIL, luminescence viability, without TRAIL, mean of runs, at 10 µM.

The nature of assay [8]: inhibitors of PAF-induced NFkB signaling in CF airway cells, dose response, cell-based, uHTS hits, panel, cytotoxicity readout (AID 624344). Conditions: CF bronchial epithelial cells, PAF-induced NFkB reporter inhibition, with PAF, run 1; at 79 µM (top of the series) unless noted.
Assay in assay [9]: as above
To be noted: CF bronchial epithelial cells, PAF-induced NFkB reporter inhibition, with PAF, run 2; at 79 µM (top of the series) unless noted.

Calls of active or inactive are those of the source. Unless noted, no rule for the calls is given here.

Chain of Tumor necrosis factor receptor superfamily member 10B (Homo sapiens) (O14763 whole entry, looked up): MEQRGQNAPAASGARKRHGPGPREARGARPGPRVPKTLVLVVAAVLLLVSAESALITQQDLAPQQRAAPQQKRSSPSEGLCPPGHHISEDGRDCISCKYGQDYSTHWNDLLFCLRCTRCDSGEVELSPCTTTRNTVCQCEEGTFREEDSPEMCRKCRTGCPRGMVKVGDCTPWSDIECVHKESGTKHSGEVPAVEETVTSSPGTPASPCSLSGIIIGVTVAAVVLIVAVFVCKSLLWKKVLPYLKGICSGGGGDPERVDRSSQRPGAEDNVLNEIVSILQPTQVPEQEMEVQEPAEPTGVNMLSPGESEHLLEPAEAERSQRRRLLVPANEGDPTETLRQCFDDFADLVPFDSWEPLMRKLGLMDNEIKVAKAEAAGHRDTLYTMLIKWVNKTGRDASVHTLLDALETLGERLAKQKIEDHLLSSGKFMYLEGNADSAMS

A word on the inhibition: it is the relative decrease from the control value, in per cent. For `O=C(NCCc1ccccc1)c1ccc2c(c1)OCCO2`, the inhibition in assay [1] is 27.8% (active); with PEG-3 [2] it was 94.6%; in the assay with PEG-3 [3], 97.9%; in the assay on Rat fibroblasts (CREF) [4], 99%; in the assay on Rat fibroblasts (CREF) [5], 98.4%. In addition, the activity in assay [6] is 89.7%; in [7], 90.2%.

As for `CC(C)Nc1ncnc2ccc(Br)cc12`, the inhibition in [1] was 24.8% (active); in [8] it was 118%; in assay [9], 104%.

In the case of `O=C(N/N=C\c1c(O)ccc2ccccc12)c1cncc(Br)c1`, the inhibition in assay [1] was 26.8% (active); in the assay with PEG-3 [2] it was 82.3%; with PEG-3 [3] it was 79.4%; in the assay with Rat fibroblasts (CREF) [4] it was 78.3%; with Rat fibroblasts (CREF) [5], 79.5%.

On to `CCc1c(C)nc2ccc(Br)cc2c1SCCC#N`, for which the inhibition in [1] was 23.1% (active); in assay [8], 105%; in assay [9], 113%.

As for `Cc1cccc(Nc2ncnc3ccc(Br)cc23)c1`, the inhibition is 25.6% (active) in [1], 103% in assay [8] and 110% in [9].

Turning to `Cc1nc2cc(-c3ccccc3)sc2c(=O)n1N`, the inhibition was 30% (active) in assay [1]; 102% with PEG-3 [2]; 97.8% with PEG-3 [3]; 93.7% in the assay with Rat fibroblasts (CREF) [4]; 92% with Rat fibroblasts (CREF) [5]. Besides, the activity in [6] stood at 73.1%; in assay [7] it was 73.6%.

In the case of `C/C(=N\NC(=O)c1c(C)nc2ccccn12)c1ccc(O)cc1O`, the inhibition was 33.7% (active) in assay [1]; 66.9% with PEG-3 [2]; 48.1% with PEG-3 [3]; 49.2% with Rat fibroblasts (CREF) [4]; 56.5% in the assay on Rat fibroblasts (CREF) [5].

For `CC(C)(C)c1ccc(C(=O)O/N=C(\N)c2ccccn2)cc1`, the inhibition in assay [1] is 28% (active); with PEG-3 [2], 102%; in the assay with PEG-3 [3], 99%; in the assay on Rat fibroblasts (CREF) [4], 101%; in the assay with Rat fibroblasts (CREF) [5], 99.9%. Moreover, the activity in [6] and in [7] was 99.8% throughout.

For the compound `CN1CCN(c2ncnc3scc(-c4ccccc4Cl)c23)CC1`, the inhibition was 28.7% (active) in [1], 113% in assay [8] and 100% in assay [9].

As for `Cc1ccc(C(=O)O/N=C(\N)c2ccccn2)cc1`, the inhibition in assay [1] is 34% (active); with PEG-3 [2] it was 102%; with PEG-3 [3], 100%; in the assay with Rat fibroblasts (CREF) [4], 100%; in the assay with Rat fibroblasts (CREF) [5], 101%.

For the compound `Cc1c(C=O)c(C=O)c(C)n1Cc1ccccc1`, the inhibition in [1] was 30.8% (active); in [8], 118%; in assay [9], 103%.

With `O=C(O)c1cccc(COc2ccc3c(c2)CCC3)c1`, the inhibition was 24.1% (active) in assay [1]; 98.5% with PEG-3 [2]; 99.1% with PEG-3 [3]; 91.1% in the assay with Rat fibroblasts (CREF) [4]; 89.3% in the assay on Rat fibroblasts (CREF) [5].

For the compound `COc1ccc(-c2csc3ncnc(NCCO)c23)cc1`, the inhibition is 26.2% (active) in assay [1], 104% in [8] and 113% in assay [9].

Take `COc1ccc(-c2nsc3c(N4CCCCC4C)ncnc23)cc1` (stereo not given): the inhibition is 24.8% (active) in assay [1], 89.7% in the assay with PEG-3 [2] and 93.5% in the assay with PEG-3 [3]. The activity in assay [6] came to 86.8%; in [7], 87.7%.

Turning to `COc1ccc(C(NC(C)=O)c2ccc3cccnc3c2O)c(OC)c1` (stereo not given), the inhibition in assay [1] is 31.2% (active); with PEG-3 [2] it was 64.7%; with PEG-3 [3], 59.9%; in the assay with Rat fibroblasts (CREF) [4], -4.86%; in the assay with Rat fibroblasts (CREF) [5], 50.2%.

On to `CN(C)CCCN(C(=O)c1ccc(C(=O)c2ccccc2)cc1)c1nc2cc3c(cc2s1)OCO3`, for which the inhibition in [1] was 31.7% (active); with PEG-3 [2], 99.4%; with PEG-3 [3] it was 102%. Moreover, the activity in [6] is 46.7%; in [7] it was 54.3%.

As to `CCC(=O)NC(c1ccc(C)cc1)c1ccc2cccnc2c1O` (stereo not given), the inhibition is 23.7% (active) in [1]; -12.7% in the assay with PEG-3 [2]; 50.5% with PEG-3 [3]; 16.7% in the assay on Rat fibroblasts (CREF) [4]; 31.4% in the assay on Rat fibroblasts (CREF) [5].

Consider `Cc1cc(C(=O)COC(=O)c2ccccc2O)c(C)n1CC1CCCO1` (stereo not given), for which the inhibition in [1] was 35.8% (active); with PEG-3 [2] it was 99.1%; with PEG-3 [3], 101%; in the assay on Rat fibroblasts (CREF) [4] it was 99.6%; in the assay on Rat fibroblasts (CREF) [5], 99.2%. Also, the activity in [6] is 91.2%; in assay [7], 88.9%.

Take `COc1ccc(C(=O)O/N=C(\N)c2ccccn2)cc1`: the inhibition is 24.2% (active) in assay [1]; 99.1% in the assay with PEG-3 [2]; 101% with PEG-3 [3]; 98.2% with Rat fibroblasts (CREF) [4]; 99.2% in the assay on Rat fibroblasts (CREF) [5].

In the case of `Cc1ccc2nc(C(F)(F)F)c(C#N)c(N)c2c1`, the inhibition in [1] was 25.7% (active); in assay [8], 114%; in [9], 106%.

For the compound `O=C(Nc1ccc(N2CCOCC2)cc1)c1cnsn1`, the inhibition in assay [1] was 32.1% (active); in the assay with PEG-3 [2] it was 96.4%; in the assay with PEG-3 [3], 98.9%; with Rat fibroblasts (CREF) [4], 97.9%; in the assay on Rat fibroblasts (CREF) [5], 60.2%. The activity is 78.7% in [6] and 75.9% in assay [7].

As for `COc1cccc(NC(=O)Nc2nnc(CC(=O)NCc3ccccc3)s2)c1`, the inhibition in assay [1] was 35.1% (active); in assay [8], 79.8%; in assay [9], 83.7%.

On to `Cc1ccc2nc(-c3ccccc3)cn2c1`, for which the inhibition in [1] is 32.2% (active); in the assay with PEG-3 [2], 97.5%; in the assay with PEG-3 [3], 99%; in the assay on Rat fibroblasts (CREF) [4] it was 100%; with Rat fibroblasts (CREF) [5], 99.1%. Further, the activity amounted to 94% in [6] and 93.9% in [7].

On to `c1ccc(-c2noc(-c3ccc4c(c3)OCO4)n2)nc1`, for which the inhibition was 29.3% (active) in [1]; 91.3% in the assay with PEG-3 [2]; 94.5% with PEG-3 [3]; 95.9% with Rat fibroblasts (CREF) [4]; 95.7% with Rat fibroblasts (CREF) [5]. Moreover, the activity amounted to 93.2% in assay [6] and 93.7% in assay [7].

On to `COC1(OC)C=CC(=O)C=C1NC(=O)c1ccccc1OC(C)=O`, for which the results for the inhibition in assay [1], in assay [8] and in assay [9] were 35.6% (active), 101% and 113%, respectively.

As to `COc1ccc(C(=O)CN2C(=O)c3ccccc3S2(=O)=O)cc1`, the inhibition in [1] was 25.5% (active); in the assay with PEG-3 [2], 99.1%; with PEG-3 [3], 97.6%; with Rat fibroblasts (CREF) [4], 96.6%; with Rat fibroblasts (CREF) [5], 97.6%. The values for the activity in assay [6] and in [7] were 70.2% and 70.8%, respectively.

Take `COC(=O)c1nn(-c2ccc3c(c2)CCN3C(C)=O)cc1O`: the inhibition in [1] was 31% (active); with PEG-3 [2], 96.2%; in the assay with PEG-3 [3], 97.9%; in the assay on Rat fibroblasts (CREF) [4], 99.1%; in the assay on Rat fibroblasts (CREF) [5], 99.2%. The activity in assay [6] was found to be 86.6%; in assay [7], 85.3%.

For the compound `Cc1cc(C)c2nc(NNC(=O)c3ccc(S(=O)(=O)N4CC(C)CC(C)C4)cc3)sc2c1` (stereo not given), the inhibition in [1] is 23.2% (active); with PEG-3 [2], 99.5%; with PEG-3 [3], 101%; in the assay with Rat fibroblasts (CREF) [4] it was 92.9%; in the assay with Rat fibroblasts (CREF) [5], 95.6%.

Regarding `O=C(CCn1cnc(-c2ccccc2)c1-c1ccccc1)N/N=C/c1ccccc1O`, the inhibition was 25.7% (active) in assay [1]; 100% in the assay with PEG-3 [2]; 101% with PEG-3 [3]; 86.7% with Rat fibroblasts (CREF) [4]; 94.1% in the assay with Rat fibroblasts (CREF) [5].
